For 17 compounds, inhibition results are on record in ChEMBL document CHEMBL1961873, “Compounds: GSK PKIS; Assays: Nanosyn kinase panel” (2012).

Structures are written as SMILES.

What is called inhibition is the relative decrease from the control value, in per cent.

In test [1] the target is Serine/threonine-protein kinase pim-2 (Homo sapiens) (UniProt Q9P1W9). As to conditions: at 1 µM.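 Note: each value is a mean of the inhibition measurements against the kinase.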
Test [2] deals with Serine/threonine-protein kinase pim-3 (Homo sapiens) (UniProt Q86V86). As to conditions: at 0.1 µM.
The target is the same in test [3]. The note with it: at 1 µM.
Test [4] has as its target T1, MAP kinase-activated protein kinase 5 (Homo sapiens) (UniProt Q8IW41).
T1 sequence (whole entry): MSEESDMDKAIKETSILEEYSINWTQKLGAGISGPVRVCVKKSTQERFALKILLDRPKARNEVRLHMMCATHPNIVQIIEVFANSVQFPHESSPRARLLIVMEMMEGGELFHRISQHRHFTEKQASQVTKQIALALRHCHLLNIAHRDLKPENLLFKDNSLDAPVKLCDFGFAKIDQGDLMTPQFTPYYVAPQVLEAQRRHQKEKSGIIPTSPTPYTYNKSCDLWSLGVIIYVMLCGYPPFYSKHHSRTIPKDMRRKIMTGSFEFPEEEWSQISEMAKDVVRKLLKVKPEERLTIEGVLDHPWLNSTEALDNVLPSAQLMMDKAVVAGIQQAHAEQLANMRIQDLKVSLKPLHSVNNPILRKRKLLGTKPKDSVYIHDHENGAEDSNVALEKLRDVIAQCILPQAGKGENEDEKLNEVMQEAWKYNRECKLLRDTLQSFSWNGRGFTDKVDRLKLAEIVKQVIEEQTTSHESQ
As to conditions: at 0.1 µM.

For test [5], the target named is T1, MAP kinase-activated protein kinase 5 (Homo sapiens). The note with it: at 1 µM.
In test [6] the target is Serine/threonine-protein kinase SIK1 (Homo sapiens) (UniProt P57059). The note with it: at 0.1 µM.
For test [7] the target is unchanged. The note with it: at 1 µM.
Test [8] addresses Serine/threonine-protein kinase SIK2 (Homo sapiens) (UniProt Q9H0K1). As to conditions: at 0.1 µM.
The target is the same in test [9]. As to conditions: at 1 µM.
The target of test [10] is T2, Serine/threonine-protein kinase TBK1 (Homo sapiens) (UniProt Q9UHD2).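 Note: values are the mean TBK1 inhibition, taken from the GSK PKIS screening data.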
T2 sequence (whole entry): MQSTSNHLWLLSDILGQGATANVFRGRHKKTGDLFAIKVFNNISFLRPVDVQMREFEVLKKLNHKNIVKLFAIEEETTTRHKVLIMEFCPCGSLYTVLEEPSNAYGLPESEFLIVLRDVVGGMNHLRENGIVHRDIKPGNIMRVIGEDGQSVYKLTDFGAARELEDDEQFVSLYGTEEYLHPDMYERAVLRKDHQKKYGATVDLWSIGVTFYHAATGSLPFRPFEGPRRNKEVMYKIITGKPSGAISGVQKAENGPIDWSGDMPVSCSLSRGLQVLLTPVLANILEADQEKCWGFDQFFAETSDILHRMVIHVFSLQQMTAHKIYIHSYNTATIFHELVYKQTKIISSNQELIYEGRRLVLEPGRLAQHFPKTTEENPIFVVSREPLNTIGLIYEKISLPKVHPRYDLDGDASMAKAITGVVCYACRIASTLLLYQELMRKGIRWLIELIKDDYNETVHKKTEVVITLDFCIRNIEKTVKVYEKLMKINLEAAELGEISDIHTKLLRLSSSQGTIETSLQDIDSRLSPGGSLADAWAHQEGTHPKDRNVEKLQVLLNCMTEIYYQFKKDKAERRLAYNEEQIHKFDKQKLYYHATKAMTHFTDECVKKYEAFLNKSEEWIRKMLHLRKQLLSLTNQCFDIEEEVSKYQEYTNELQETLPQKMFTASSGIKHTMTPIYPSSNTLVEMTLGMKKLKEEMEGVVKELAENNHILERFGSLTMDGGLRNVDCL
As to conditions: at 0.1 µM.

Chain of Serine/threonine-protein kinase pim-2 (Homo sapiens) (Q9P1W9 whole entry, looked up): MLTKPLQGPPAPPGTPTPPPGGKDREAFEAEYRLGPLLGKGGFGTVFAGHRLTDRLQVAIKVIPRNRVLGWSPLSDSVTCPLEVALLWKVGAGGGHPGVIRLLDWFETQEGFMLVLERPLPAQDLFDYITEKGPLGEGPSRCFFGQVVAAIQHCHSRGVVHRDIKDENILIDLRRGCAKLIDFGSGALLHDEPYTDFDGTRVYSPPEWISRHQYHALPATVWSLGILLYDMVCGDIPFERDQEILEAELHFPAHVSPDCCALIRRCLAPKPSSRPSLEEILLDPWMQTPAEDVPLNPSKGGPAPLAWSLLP
Chain of Serine/threonine-protein kinase SIK1 (Homo sapiens) (P57059 whole entry): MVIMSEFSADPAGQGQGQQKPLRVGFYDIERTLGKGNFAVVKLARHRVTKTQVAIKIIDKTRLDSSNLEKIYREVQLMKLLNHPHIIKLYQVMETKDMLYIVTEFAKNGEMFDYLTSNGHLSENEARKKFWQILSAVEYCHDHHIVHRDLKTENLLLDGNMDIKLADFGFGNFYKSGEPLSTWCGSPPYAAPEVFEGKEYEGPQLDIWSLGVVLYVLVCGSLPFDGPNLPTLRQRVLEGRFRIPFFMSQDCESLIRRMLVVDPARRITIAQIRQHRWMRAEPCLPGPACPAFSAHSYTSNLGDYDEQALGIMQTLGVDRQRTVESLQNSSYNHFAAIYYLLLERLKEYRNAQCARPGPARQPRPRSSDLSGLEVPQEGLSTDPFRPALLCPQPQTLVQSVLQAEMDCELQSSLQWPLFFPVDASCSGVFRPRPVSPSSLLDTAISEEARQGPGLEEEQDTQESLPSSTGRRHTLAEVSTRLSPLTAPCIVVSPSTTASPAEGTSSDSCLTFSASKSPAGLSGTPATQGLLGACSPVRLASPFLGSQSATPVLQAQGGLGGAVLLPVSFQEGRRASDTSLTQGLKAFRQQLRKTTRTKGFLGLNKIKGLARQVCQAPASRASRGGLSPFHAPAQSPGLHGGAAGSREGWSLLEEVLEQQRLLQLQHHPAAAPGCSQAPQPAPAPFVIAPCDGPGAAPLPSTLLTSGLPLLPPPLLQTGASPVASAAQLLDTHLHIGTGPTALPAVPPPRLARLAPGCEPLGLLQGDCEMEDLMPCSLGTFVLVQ
Chain of Serine/threonine-protein kinase SIK2 (Homo sapiens) (Q9H0K1 whole entry, looked up): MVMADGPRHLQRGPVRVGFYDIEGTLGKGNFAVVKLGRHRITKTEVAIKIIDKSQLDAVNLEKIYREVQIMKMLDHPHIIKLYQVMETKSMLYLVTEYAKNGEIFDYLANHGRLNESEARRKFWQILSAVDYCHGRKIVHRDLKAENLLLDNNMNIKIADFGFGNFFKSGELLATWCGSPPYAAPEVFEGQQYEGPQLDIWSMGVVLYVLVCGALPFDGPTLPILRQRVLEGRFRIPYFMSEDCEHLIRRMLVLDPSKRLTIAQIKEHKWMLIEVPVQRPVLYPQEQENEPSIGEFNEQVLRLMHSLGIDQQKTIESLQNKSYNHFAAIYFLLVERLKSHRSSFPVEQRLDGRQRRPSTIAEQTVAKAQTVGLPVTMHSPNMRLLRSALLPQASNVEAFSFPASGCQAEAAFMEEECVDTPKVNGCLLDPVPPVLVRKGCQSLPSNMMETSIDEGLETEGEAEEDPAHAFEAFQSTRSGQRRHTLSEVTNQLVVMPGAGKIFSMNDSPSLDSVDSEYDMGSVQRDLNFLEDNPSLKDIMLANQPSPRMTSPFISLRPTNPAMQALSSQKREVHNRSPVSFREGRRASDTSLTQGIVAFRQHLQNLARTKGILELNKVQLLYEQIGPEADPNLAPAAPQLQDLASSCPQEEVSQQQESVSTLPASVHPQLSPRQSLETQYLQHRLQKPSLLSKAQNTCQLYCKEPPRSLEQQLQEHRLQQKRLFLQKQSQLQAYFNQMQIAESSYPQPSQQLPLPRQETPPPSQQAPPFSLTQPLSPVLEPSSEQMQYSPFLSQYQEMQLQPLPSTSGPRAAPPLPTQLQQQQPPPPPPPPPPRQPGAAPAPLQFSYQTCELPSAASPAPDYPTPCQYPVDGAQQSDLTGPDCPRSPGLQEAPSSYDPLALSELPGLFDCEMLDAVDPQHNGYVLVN

`CC1=C(C(=O)Nc2ccc3[nH]ncc3c2)C(c2ccc(Cl)c(Cl)c2)CC(=O)N1` (centres undefined): the inhibition in test [1] was -1.37%; in test [2], -0.64%; in [3] it was -1.31%; in test [4], 0.08%; in [5] it was -1.02%; in test [6] it was 6.5%. Also, the inhibition was 2.84% in test [7], -0.93% in test [8], 2.87% in [9] and -0.19% in [10].
As to `COC(=O)Nc1nc2cc(Oc3cccc(NC(=O)Nc4cc(C(F)(F)F)ccc4F)c3)ccc2[nH]1`, the inhibition in [1] was 0.76%; in [2], 0.14%; in test [3] it was 0.51%; in test [4] it was -0.26%; in [5], -2.14%; in test [6] it was 0.37%. Moreover, the inhibition in [7] was 2.51%; in [8], -0.54%; in test [9], 3.76%.
Take `CC1=C(C(=O)Nc2ccc3[nH]ncc3c2)C(c2ccc(F)cc2)NC(=O)N1` (centres undefined): the inhibition in test [1] was -0.13%; in test [2], 0.21%; in test [3], -0.69%; in test [4], 2.17%; in test [5], 0.76%; in test [6], 0.84%. The inhibition in test [7] was determined as 3.8%; in test [8], 3.04%; in test [9], 1.13%; in [10], 2.82%.
`COc1cc2ncn(-c3cc(O[C@@H](C)c4ccccc4Cl)c(C(N)=O)s3)c2cc1OC`: the inhibition in test [1] came out at 0.91%; in test [2], 0.03%; in test [3], 4.24%; in test [4], 1.26%; in test [5] it was 1.22%; in [6] it was 6.27%. The inhibition in test [7] was 18.1%; in [8], 2.99%; in [9], 12%; in test [10] it was 4.39%.
Turning to `Fc1cccc(COc2ccc(Nc3ncnc4sc(-c5cccs5)cc34)cc2Cl)c1`, the inhibition in test [1] turned out to be 1.54%; in test [2], 0.47%; in [3] it was 1.27%; in [4], 0.51%; in [5], 0.8%; in test [6], 0.72%. For the same compound, the inhibition is 7.28% in test [7], 2.25% in test [8], -2.41% in test [9] and 0.83% in test [10].
Consider `Cc1nnc(-c2ccc(C)c(-c3ccc(C(=O)Nc4cccc(C#N)c4)cc3)c2)o1`, for which the inhibition stood at 0.22% in test [1]; 0.95% in [2]; 2.47% in test [3]; 0.95% in test [4]; 0.82% in test [5]; 3.54% in [6]. The inhibition turned out to be 4.65% in [7], 4.14% in [8], 3.76% in test [9] and 5.08% in [10].
Take `O=C1NC(=O)C(c2cccc(Cl)c2)=C1Nc1ccc(O)c(Cl)c1`: the inhibition was 1.76% in test [1]; -0.02% in test [2]; 0.87% in test [3]; -0.23% in [4]; -0.79% in test [5]; -4.1% in test [6]. For the same compound, the inhibition was 9.22% in [7], -3.06% in [8], 19.8% in [9] and 3.62% in test [10].
With `COc1cc2ncn(-c3cc(O[C@H](C)c4ccccc4Cl)c(C(N)=O)s3)c2cc1OC`, the inhibition in [1] was 0.96%; in test [2], 2.36%; in test [3], 12.4%; in test [4], 2.09%; in test [5], 4.22%; in test [6] it was 12.6%. Besides, the inhibition in test [7] amounted to 53.1%; in [8] it was 10.9%; in test [9] it was 24.8%; in test [10] it was 3.11%.
For `CCn1c(-c2nonc2N)nc2ccncc21`, the inhibition was 0.12% in test [1]; -0.49% in test [2]; -1.56% in [3]; 0.36% in [4]; -0.69% in [5]; -0.38% in test [6]. Moreover, the inhibition in [7] amounted to 8.47%; in test [8] it was 5.56%; in [9], 3.95%; in test [10] it was 2.23%.
With `Fc1cccc(COc2ccc(Nc3ncnc4cc(-c5ccc[nH]5)sc34)cc2Cl)c1`, the inhibition in test [1] was -2.72%; in test [2] it was -0.5%; in test [3], 1.49%; in test [4], 0.74%; in test [5], 0.9%; in [6], 3.04%. Also, the inhibition in [7] was 8.63%; in [8] it was 3.89%; in [9], 7.67%; in [10], 2.35%.
As to `O=C1Nc2ccc(C(=O)c3ccco3)cc2C1=Cc1cc(Cl)c(O)c(Cl)c1`, the inhibition in test [1] was 17.9%; in [2], 12%; in test [3] it was 53.4%; in test [4], 1.97%; in [5], 8.16%; in [6], 4.01%. In addition, the inhibition in [7] was found to be 10.6%; in [8] it was 10.5%; in test [9], 6.6%; in [10], 4.59%.
Take `COc1cc2ncn(-c3cc(OCc4ccccc4Cl)c(C(N)=O)s3)c2cc1OC`: the inhibition in test [1] is 4.79%; in test [2], 1.01%; in [3], 8.63%; in test [4], -0.46%; in test [5], 0.67%; in test [6] it was -2.01%. In addition, the inhibition was determined as 28% in [7], 2.69% in [8], 26.6% in test [9] and 3.64% in test [10].
Consider `c1cnn2ncc(-c3ccnc(Nc4ccc5c(c4)OCCO5)n3)c2c1`, for which the inhibition in test [1] stood at 4.39%; in [2], 0.84%; in test [3], 16.2%; in test [4], 1.78%; in [5] it was 2.58%; in [6], 9.87%. The inhibition was 20.4% in test [7], 11.1% in test [8], 17.7% in test [9] and 3.41% in [10].
For the compound `CN1CCC(C(=O)Nc2n[nH]c3nnc(-c4ccccc4)cc23)CC1`, the inhibition in test [1] is 1.49%; in [2], -0.11%; in test [3], 3.84%; in [4], 1.41%; in test [5], 3.73%; in test [6], 7.3%. The inhibition came to 7.57% in test [7], 6.82% in test [8], 8.16% in [9] and 2.09% in test [10].
For `NC(=O)c1ccc(-c2nc(-c3ccccn3)c(-c3ccc4c(c3)OCO4)[nH]2)cc1`, the inhibition in test [1] was 0.78%; in [2] it was 0.11%; in test [3], 0.3%; in [4] it was 0.77%; in [5], 1.22%; in test [6], 3.17%. The inhibition in test [7] came to 5.25%; in test [8], 7.51%; in test [9] it was 11.6%; in [10] it was 2.24%.
For `CCn1c(-c2nonc2N)nc2c(N3CCCC3)nccc21`, the inhibition was 0.29% in test [1]; -0.84% in test [2]; 1% in test [3]; -0.99% in [4]; -0.15% in test [5]; -7.25% in test [6]. Moreover, the inhibition in test [7] is -2.47%; in test [8], -7.08%; in [9], -6.02%; in test [10] it was -0.24%.
Consider `NS(=O)(=O)c1ccc(N/N=C2\C(=O)Nc3ccc(C(=O)NCCc4c[nH]cn4)cc32)cc1`, for which the inhibition in test [1] was determined as 24.7%; in [2], 4.71%; in test [3], 44.7%; in [4], 1.41%; in test [5], 2.5%; in test [6], 11.7%. The inhibition was 32.5% in test [7], 6.36% in test [8], 16.9% in test [9] and 3.67% in [10].
